Assay outcomes from PubChem.
This is a sample that favours compounds with a hit; in the whole collection about 2.7% have one here.
rTrxR1 inhibitor: rat TrxR1 inhibition | O89049 | recombinant rTrxR1, NADPH fluorescence consumption, selenite substrate | Potency, µM (doses to about 114 µM), inactives show at the highest dose activity change, negative = inhibition, most hits filed as inhibitors | 1% of 390,000 active; also: % is scaled to controls: 0 for no effect and ±100 for the full control effect; nearly all actives have a fitted effect of over 65% in size
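Rat TrxR1 (90 nM in the dispensed reagent) was pre-reduced with 400 uM NADPH for 5 min at room temperature, then incubated with compound for 15 min. After 400 uM selenite was added, NADPH fluorescence (Ex 340/Em 450 nm) was followed for 8 min.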
GLP-1R inv ag: acts as inverse agonist at human GLP-1 receptor; HEK293 GLP-1R CRE-luciferase, luminescence, 24 h; GLP-1R form is constitutively active; 1.6% of 410,000 active; P43220; Potency, µM (highest dose often 38.3 µM), for the others: at the top dose activity change, negative = inhibition, hits mostly inhibitors; AID 624417; also: % is scaled to controls: 0 for no effect and ±100 for the full control effect; nearly all actives have a fitted effect of over 55% in size
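Luminescence readout: a drop in cAMP-driven luciferase signal flags inverse agonism at a constitutively active GLP-1R stably expressed in HEK293. Compound exposure lasted 24 hr at 37 deg C, 5% CO2.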
GLP1R ag: activates the human GLP-1 receptor; P43220; AID 624172; 0.007% of 380,000 active; HEK293 GLP-1R CRE-luciferase, luminescence, 4-6 h; cells express a hypersensitive GLP-1R form; Potency, µM (titrated, usually from 45.6 µM), for inactives: at the top dose activation, most hits filed as activators; also: % of control where 0% means no effect
GLP1R cytotox: cytotoxic in the GLP-1 receptor inverse agonist counter-screen; 0.13% of 410,000 active; Potency, µM (highest dose often 38.3 µM), inactives show at the top dose activity change, negative = inhibition, actives largely listed as inhibitors; HEK293 cAMP-luciferase reporter cells, luminescence, 24 h; AID 624418;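 also: loss of luciferase light is scored as toxicity; % is scaled to controls: 0 for no effect and ±100 for the full control effect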
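MLSMR compounds, 24 hr on cells at 37 deg C/5% CO2; luminescence after luciferase reagent (12 min RT). Inhibition counted as the undesired cytotoxic outcome.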
TrxR1 substrate: is turned over as a substrate by rat TrxR1; O89049; purified TrxR1 substrate turnover, NADPH consumption readout; Potency, µM (top dose mostly 114 µM), for the others: at the top dose activity change, negative = substrate turnover; 0.01% of 390,000 active; AID 588456; also: % is scaled to controls: 0 for no effect and ±100 for the full control effect; nearly all actives have a fitted effect of over 50% in size
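Rat TrxR1, dispensed at 90 nM, was prereduced with 400 uM NADPH (final) for 5 min at ~22 deg C, then incubated with compound 15 min before 400 uM selenite. A first-read NADPH fluorescence drop versus no-compound background flagged substrates.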
IDH1 R132H inh: human IDH1 R132H inhibition. O75874. IDH1-R132H enzyme, NADPH consumption, diaphorase/resazurin fluorescence. Potency, µM (top dose mostly 76.6 µM), for inactives: at the highest dose activity change, negative = inhibition, usual class: inhibitors. 0.093% of 390,000 active; also: % is scaled to controls: 0 for no effect and ±100 for the full control effect; nearly all actives have a fitted effect of over 65% in size
Target sequence (O75874 whole entry R132H, stated change not applied): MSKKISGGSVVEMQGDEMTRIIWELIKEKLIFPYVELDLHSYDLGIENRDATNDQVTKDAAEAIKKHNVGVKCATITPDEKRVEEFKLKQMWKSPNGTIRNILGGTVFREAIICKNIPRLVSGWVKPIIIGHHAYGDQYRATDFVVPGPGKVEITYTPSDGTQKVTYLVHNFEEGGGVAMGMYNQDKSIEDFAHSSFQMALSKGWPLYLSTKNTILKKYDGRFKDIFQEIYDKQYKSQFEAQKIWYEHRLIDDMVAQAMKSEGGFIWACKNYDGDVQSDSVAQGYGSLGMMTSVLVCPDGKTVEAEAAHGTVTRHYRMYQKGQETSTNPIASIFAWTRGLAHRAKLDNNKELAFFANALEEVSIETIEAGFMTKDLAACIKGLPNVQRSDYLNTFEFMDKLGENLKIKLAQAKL
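IDH1-R132H (0.5 ug/mL) preincubated 30 min with compound, then NADPH (0.016 mM) and alpha-KG (2 mM) added; 80 min at RT, pH 7.5. Remaining NADPH coupled via diaphorase/resazurin to fluorescence (540/590 nm); concentration-response curves normalized to no-enzyme control.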
* = called active by the depositor; i = inactive; ? = inconclusive; . = not tested or not shown; [ ] = dose if it differs, or a comment. Calls follow the shape of the dose curve; as a rule, active = well fitted curve in the direction sought with a large enough effect; inconclusive = small, poorly fitted or top-dose-only effect, or another doubt; inactive = no such curve, though single readings can be large; an effect the other way counts as inactive or inconclusive. Potency is read from the fitted curve at half-maximal effect.

SMILES	rTrxR1 inhibitor	GLP-1R inv ag	GLP1R ag	GLP1R cytotox	TrxR1 substrate	IDH1 R132H inh
Cc1ccc(NC(=S)N(CCC(C)C)C(C)c2ccncc2)c(Cl)c1 (stereo unspecified)	2%	10µM*	13%	-8%	-6%	-21%
CC(C)(c1ccccc1)c1ccc(OCCCN2CCNCC2)cc1	14%[57.1 µM]	1.1µM*	12%	?	4%[57.1 µM]	11%
O=C(OCc1ccccc1)N(CCCCN(CCCNCc1ccccc1)C(=O)OCc1ccccc1)CCCNCc1ccccc1	-14%	2.8µM*	-5%	?	-4%	8%
Cc1ccc([C@H]2C(C(=O)O)=CC[C@@H](c3ccc(Cl)cc3)N2S(=O)(=O)c2ccccc2C)cc1	15%	?	1%	-3%	2%	-25%
O=C(Nc1cccc(C(F)(F)F)c1)c1cc(S(=O)(=O)N2CCCC2)c[nH]1	24%	8%	5%	5%	5%[11.4 µM]	-9%
C/C(=N\NC(=S)NCc1ccccc1)c1cccs1	47%[57.1 µM]	?	19%	3.5µM*	-2%[57.1 µM]	5%
Cc1ccc(S(=O)(=O)N(C)C)cc1NC(=S)NC(=O)C12CC3CC(CC(C3)C1)C2	?	?	-1%	0%	-8%	-1%
CCc1cccc(C)c1NC(=O)c1cc(S(=O)(=O)N2CCOCC2)cn1C	7%	-5%	.	-7%	0%	0%
Cc1cccc(C(=O)N=c2c(C#N)cc3c(=O)n4cccc(C)c4nc3n2Cc2ccco2)c1	6.3µM*	35%	5%	i	106%	0%
CCOc1ccc(NC(=O)c2cnn3c2NC(C)=C(C(=O)Nc2ccc(Cl)cc2)C3c2ccc(OC)c(OC)c2)cc1 (stereo unspecified)	16%	-1%	.	0%	15%	1%
COC(=O)c1ccccc1NC(=O)CCS(=O)(=O)c1nc(-c2ccc3c(c2)OCO3)cc(C(F)(F)F)n1	45%	2%	.	-7%	133%	7%
Cc1ccc(NC(=O)c2ncn(-c3ccccc3)n2)cc1Cl	9%	17%	.	-8%	6%	-21%
O=C(COC(=O)c1ccccc1SCC(=O)NC1CCS(=O)(=O)C1)NC1CCS(=O)(=O)C1 (stereo unspecified)	18%[57.1 µM]	10%	-1%	8%	11%[57.1 µM]	11%
CN(CC(=O)Nc1ccccc1Cl)C(=O)c1ccc(N2CCCCCC2)c([N+](=O)[O-])c1	21%	?	-6%	-8%	0%	2%
CCCc1nc2c(sc3nc4c(cc32)COC(C)(C)C4)c(=O)n1Cc1ccco1	11µM*	0%	-3%	-4%	6%	2%
CC1CCCCN1C(=S)NC(=O)c1ccccc1 (stereo unspecified)	-9%	?	4%	11µM*	-4%	1%
O=C(NCc1ccccc1)c1ccc(CN2CCC(Cc3ccccc3)CC2)cc1	22%	10µM*	7%	-13%	0%	-1%
Cc1ccc(NC(=O)CN2C(=O)CC(c3ccc(C)c(C)c3)=Nc3ccccc32)cc1	8%[57.1 µM]	-18%	.	-2%	-2%[57.1 µM]	-13%
COC(=O)c1nn(-c2ccccc2)c(Cl)c1/C=N/OCc1ccc(C)cc1	17%[57.1 µM]	13µM*	-15%	91%	5%[57.1 µM]	4%
COC(=O)c1ccc(/C=C/C(=O)OCC(=O)Nc2ncc(Cl)cc2Cl)cc1	-2%	16%	6%	4%	-2%	6%
Cc1ccccc1N/C(=C(/C(Cl)=C(Cl)Cl)[N+](=O)[O-])n1nnc2ccccc21	10µM*	-27%	22%	4%	4%[57.1 µM]	0%
CCC(C(=O)Nc1ccc(C(=O)OC)cc1)n1nc(-c2ccc(C)c(C)c2)ccc1=O (stereo unspecified)	36%	-9%	.	-7%	10%	0%
Cn1c(=O)n(C)c2cc(N3CCOCC3)c(NC(=O)c3ccccc3Br)cc21	-1%	4%	.	-16%	2%	25%
O=C(c1ccc(Cl)c(Cl)c1)N1CCC(=O)N(C(COCc2ccc(Cl)cc2)Cc2ccccc2)CC1 (stereo unspecified)	20%[57.1 µM]	10µM*	0%	16%	10%[57.1 µM]	-6%
CCOc1ccc(/C=C/C(=O)c2cc(Br)ccc(=O)c2O)cc1	35µM*	?	-5%	?	-11%	5%
SMILES	rTrxR1 inhibitor	GLP-1R inv ag	GLP1R ag	GLP1R cytotox	TrxR1 substrate	IDH1 R132H inh
O[C@H]1C[C@H](c2ccccc2)N(CC2CCCCC2)C[C@@H]1n1cc(C2CC2)nn1	.	10µM*	-2%	?	.	-2%
COc1ccccc1C(CNC(=O)CCNS(=O)(=O)c1ccc(Br)cc1)N1CCCC1 (stereo unspecified)	22%[57.1 µM]	10µM*	8%	-14%	11%[57.1 µM]	5%
CC(C)(C)c1ccc(OCCNC(=S)Nc2ccccc2)cc1	12%[57.1 µM]	10µM*	9%	5.6µM*	6%[57.1 µM]	0%
CCc1ccc(CNC(=O)Cc2ccc(NC(=O)N3CCSc4ncccc43)cc2)cc1	18%	-27%	.	-14%	0%	9%
CCOC(=O)c1c(Nc2cc(C)cc(C)c2)nnc(-c2ccccc2)c1-c1ccccc1	7%	7.9µM*	12%	-5%	-2%	6%
COc1cccc(C(=O)Nc2nnc(-c3ccc(Cl)cc3)o2)c1	-4%	10µM*	-2%	-29%	-6%	-10%
O=S(=O)(NCC(c1ccco1)S(=O)(=O)c1cccs1)c1ccccc1 (stereo unspecified)	16µM*	-13%	.	6%	2%[57.1 µM]	-9%
Cc1ccccc1S(=O)(=O)Cc1ccc(C(=O)N2CCN(c3cccc(Cl)c3)CC2)o1	7%	?	.	?	-7%	-15%
Cc1ccc(NC(CNS(=O)(=O)c2ccc(Cl)cc2)c2ccccc2)cc1 (stereo unspecified)	5%	?	-26%	6%	-6%	-3%
CCNC(=S)N1CCC(C(O)(c2ccccc2)c2ccccc2)CC1	11%	-21%	11%	-9%	5%	9%
COc1ccc2c(c1)O/C(=C\c1ccco1)C2=O	-6%[57.1 µM]	43%	15%	10%	1%[57.1 µM]	0%
Cc1ccc(S(=O)(=O)NCC(c2ccccc2)N2CCCCC2)cc1 (stereo unspecified)	4%	10µM*	6%	7%	-2%	3%
CCN1CCN(C(c2ccc(F)cc2)c2sc3nc(-c4ccco4)nn3c2O)CC1 (stereo unspecified)	9%[57.1 µM]	14%	.	-13%	7%[57.1 µM]	16%
COc1ccc(-c2nn3c(-c4cc(-c5ccccc5)n[nH]4)nnc3s2)cc1OC	0%	.	.	.	-4%	.
C=CCC[C@H](Cc1ccc(F)cc1)C(=O)O[C@H](CNC(=O)[C@@H](CC=C)CC(=O)N(CCO)Cc1ccccc1)c1ccccc1	30%	?	-2%	?	0%	1%[38.3 µM]
O=C(Nc1ccccc1SC(=O)c1ccccc1)c1ccccc1	.	-25%	0%	-4%	.	-3%
O=C(Nc1ccc(Cl)cc1)C1CCN(c2nc3ccccc3nc2C(F)(F)F)CC1	18%[57.1 µM]	-2%	.	-5%	4%[57.1 µM]	8%
O=S(=O)(Nc1cccc2ccccc12)c1cccc2ccccc12	23%	.	.	.	6%[0.457 µM]	.
C=CCC[C@H](Cc1ccc(F)cc1)C(=O)OC[C@H](Cc1c[nH]c2ccccc12)NC(=O)[C@@H](CC=C)CC(=O)N(CCO)Cc1ccccc1	34%	?	-6%	18%	-6%	0%
O=C(CC(c1ccccc1)c1ccccc1)Nc1ccc(Cl)cn1	-5%	5µM*	-7%	?	-12%	-1%
O=C(O)CCc1ccc(-c2cccs2)n1-c1ccc(C(=O)O)cc1	71µM*	11%	0%	-22%	6%	11%
COc1ccc(Cl)cc1-c1cc(C(=O)NCc2cccc(Cl)c2)[nH]n1	.	3.2µM*	1%	-19%	.	.
